TGFb SMAD3 inh: blocks TGF-b signaling; HepG2 CAGA-GFP TGF-b/SMAD3 reporter, GFP fluorescence, 18 h; TGF-beta stimulated, 500 pg/mL final; Potency, µM (doses to about 46.1 µM), inactives show at the top dose activity, negative = inhibition, usual class: inhibitors; 410,000 tested, 1.2% active; AID 588855; note: % is set by controls: 0 for no effect and ±100 for the full control effect; nearly all actives have a fitted effect of over 65% in size
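HEPG2 CAGA-GFP cells (1000/well, DMEM with 1% FBS) were pre-incubated 2 h at 37 degrees C, given compound by pin tool, then stimulated with TGF-beta at 500 pg/mL final for 18 h before per-cell GFP fluorescence imaging.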
HT1080-NT tox: kills 2HG-producing HT-1080-NT fibrosarcoma cells. Potency, µM (top dose mostly 46.1 µM), for the others: at the top dose activity, negative = less viability, usual class: cytotoxic. AID 686970. 360,000 tested, 1.6% active. HT-1080-NT fibrosarcoma viability, CellTiter-Glo ATP luminescence, 48 h;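 note: NT is the 2HG producing partner of a matched IDH1 knockdown line; 0% = DMSO-treated cells and -100% = media-only wells without cells; nearly all actives have a fitted effect of over 55% in size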
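HT-1080-NT fibrosarcoma cells (2HG-overproducing), 750 cells/well in RPMI with 5% FBS, dosed after 2 h and incubated 48 h at 37C. CellTiter-Glo luminescence normalized to DMSO and no-cell wells; concentration-response curves fitted and classed.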
S2 tox: reduces viability in counter-screen for ATXN expression inhibitors; S2 cells (HEK-293 line with an ATXN2-luciferase reporter) viability, CellTiter-Fluor protease fluorescence, 24 h; Potency, µM (highest dose often 56.7 µM), most hits filed as cytotoxic; 400,000 tested, 0.49% active; note: nearly all actives have a fitted effect of over 40% in size
HepG2 tox: HepG2 cytotoxicity, counter-screen for TGF-b inhibitors | HepG2 CAGA-GFP viability, ATP luminescence, 18 h | Potency, µM (top dose mostly 46.1 µM), for inactives: at the top dose activity change, negative = cytotoxicity, most hits filed as cytotoxic | 410,000 tested, 0.76% active
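HepG2 CAGA-GFP cells (1000/well, DMEM with 1% FBS) received compound, then TGF-beta at 500 pg/mL final, and were incubated 18 hours at 37 degrees C. Viability was read by CellTiter-Glo luminescence. Media-only wells were set as complete cell-killing and DMSO as no toxicity.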
HT1080 IDH1KD tx: HT-1080 IDH1 knockdown cell toxicity (counter line); Potency, µM (top dose mostly 46.1 µM), inactives show top-dose activity, negative = toxicity, actives largely listed as cytotoxic; HT-1080 IDH1 knockdown viability, ATP luminescence, 48 h; 360,000 tested, 2% active;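 note: 0% = DMSO wells and -100% = cell-free medium wells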
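Using the IDH1-knockdown HT-1080 line run in the same batch and compound series as the NT line, viability after 48 h at 37 °C was determined by CellTiter-Glo luminescence and expressed as % activity.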
ATXN2 expr inh: inhibitors of ATXN2 expression. HEK-293 ATXN2-luciferase reporter, luminescence, 24 h. Potency, µM (series often up to 57 µM), inactives show top-dose activity change, negative = inhibition, actives largely listed as inhibitors. 360,000 tested, 0.72% active. AID 1745845; note: % is set by controls: 0 for no effect and ±100 for the full control effect; nearly all actives have a fitted effect of over 55% in size
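qHTS (up to 57 uM final) was run with 24 h compound exposure of reporter cells at 37 °C. Each well was multiplexed: SteadyGlo luminescence measured ATXN2-luciferase expression after a fluorogenic Gly-Phe-AFC viability readout (25 uM final).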
An asterisk follows results filed as active; i = inactive; ? = inconclusive; . = no result shown; [ ] = dose if it differs, or a comment. Sampled rows, rich in hits. Any-hit rate of the full collection: about 3.8%. Calls come from the whole dose curve; as a rule, active = well fitted curve in the direction sought with a large enough effect; inconclusive = small, poorly fitted or top-dose-only effect, or another doubt; inactive = no such curve, though single readings can be large; an effect the other way counts as inactive or inconclusive. Potency is the fitted concentration of half-maximal effect.

SMILES	TGFb SMAD3 inh	HT1080-NT tox	S2 tox	HepG2 tox	HT1080 IDH1KD tx	ATXN2 expr inh
CCOc1cc(CNCCSc2nnnn2C)ccc1OCc1ccc(Cl)cc1Cl	?	.	i	11.2µM*	.	?
CCCCCCCCCCCCCCC(O)C[N+](C)(CCO)CCO (stereo not given)	?	?	?	-103.7%	18.4µM*	-37.8%
CCOC(=O)C(=O)NNc1ccc(F)cc1	14.4%	11.6µM*	i	4.9%	8.2µM*	-20.2%
COc1cccc(-c2cc(C(=O)Nc3ccc4c(c3)OCO4)no2)c1	5.2%	-8.6%	?	-4.3%	-12.0%	-18.7%
CCCCn1c(=O)[nH]c(=O)c2c1nc(CN1C(=O)c3ccccc3S1(=O)=O)n2CCC	-6.6%	5.0%	i	-19.0%	8.9%	4.6%
Cc1ccccc1C(=O)Nc1cccc(C(=O)N/N=C/c2cc(Cl)cc([N+](=O)[O-])c2O)c1	-17.9%	?	i	-13.5%	?	22.4µM*
CCN(C(=O)C1CCN(c2ncnc3c2nc2n3CCCCC2)CC1)c1cccc(Cl)c1	11.2µM*	.	.	-22.0%	.	.
CCC(Sc1nnc2c3ccccc3n(CC)c2n1)C(=O)Nc1ccc(NC(C)=O)cc1 (stereo not given)	-28.2%	.	.	-8.3%	.	.
COc1cc(C2C3=C(Nc4ncnn42)c2ccccc2CC3)cc(OC)c1OC (stereo not given)	-33.1%	0.731µM*	?	-9.1%	0.731µM*	-19.1%
CC(=O)NC(c1ccc(Cl)cc1Cl)c1ccc2cccnc2c1O (stereo not given)	?	?	?	-4.3%	?	?
CC1CN(S(=O)(=O)c2cc(C(=O)NCc3ccncc3)ccc2Cl)CC(C)O1 (stereo not given)	3.2%	-0.6%	i	-1.3%	-0.5%	-2.6%
Cc1ccc(-c2noc(CCC(=O)Nc3ccc(F)cc3Cl)n2)cc1	-5.1%	.	.	-9.9%	.	.
C=CCOc1ccc2nc(NC(=O)OC)[nH]c2c1	-0.9%	?	?	10.4%	1.84µM*	8.4%
NC(Cc1ccc(C(F)(F)F)cc1)c1csc(NC(=O)Nc2ccccc2)n1 (stereo not given)	?	?	.	15.8µM*	16.4µM*	?
CCN1/C(=C/C=C/c2oc3ccc(-c4ccccc4)cc3[n+]2CC)Oc2ccc(-c3ccccc3)cc21	102.6%	2.59µM*	.	-111.5%	0.92µM*	9.47µM*
CCN(Cc1ccccc1)S(=O)(=O)c1ccc(C(=O)N(CCCN(C)C)c2nc3c(C)c(C)ccc3s2)cc1	?	?	?	-102.5%	18.4µM*	0.0%
Cn1c2ccccc2c(=O)c2c(=O)n(Cc3ccco3)c(-c3ccc(F)cc3)nc21	-12.9%	-28.6%	i	20µM*	?	-18.3%
COc1ccc(Br)cc1C(=O)Nc1ccc(NC(=O)c2ccco2)cc1	-21.3%	11.2%	i	-17.4%	8.3%	-2.9%
Cc1ccc2nc(Cl)c3cc(C(=O)NCCCN4CCC(C)CC4)sc3c2c1	-6.2%	.	.	1.7%	.	.
Cc1cc(S(=O)(=O)NCCc2csc(-c3cccc(F)c3)n2)ccc1F	?	.	?	12.6µM*	.	?
O=C(CCc1ccc(O)cc1)c1c(O)cc(O)cc1O[C@@H]1O[C@H](CO)[C@H](O)[C@H](O)[C@H]1O	.	.	.	.	.	-3.4%
CCOC(=O)C(C(=O)OCC)C1N=C(N)N=C2Oc3ccccc3N21 (stereo not given)	?	?	i	-39.6%	10µM*	6.5%
Cn1nnnc1Sc1ncnc2scc(-c3ccccc3Cl)c12	?	.	?	2.5%	.	20µM*
NC(=O)Cc1ncc(C(F)(F)F)cc1Cl	-0.3%	9.1%	i	-11.3%	6.1%	-3.1%
CCCCCCCCNc1ccc(/C=C/c2ccnc3ccccc23)cc1	25.0%	.	.	-10.0%	.	.
SMILES	TGFb SMAD3 inh	HT1080-NT tox	S2 tox	HepG2 tox	HT1080 IDH1KD tx	ATXN2 expr inh
NS(=O)(=O)c1ccc(N/N=C/c2cn(-c3ccccc3)nc2-c2cccs2)c([N+](=O)[O-])c1	?	?	?	-61.3%	7.31µM*	?
Cc1cc(C)cc(-n2c(N)c(C(=O)Nc3c(C)n(C)n(-c4ccccc4)c3=O)c3nc4ccccc4nc32)c1	-26.1%	-14.2%	i	-25.4%	?	-18.1%
c1cn2c(NC3CCCC3)c(-c3ccc(N4CCOCC4)cc3)nc2cn1	-24.8%	6.2%	.	-41.9%	9.2%	49.9%
CCN=c1scc(-c2ccc3c(c2)NC(=O)CO3)n1N=C1CCCC1	-5.9%	?	i	-28.6%	?	-23.4%
CC1=C(C(=O)Nc2ccccc2F)C(c2ccsc2)C2=C(CC(C)(C)CC2=O)N1 (stereo not given)	-26.8%	?	i	-32.2%	?	.
NC(Cc1ccc(C(F)(F)F)cc1)c1csc(NC(=O)Nc2ccccc2Cl)n1 (stereo not given)	?	14.6µM*	?	-97.6%	?	?
CCOC(=O)C1CCCCN1Cc1nc(N2CCN(C(C)=O)CC2)c2ccccc2n1 (stereo not given)	.	.	i	.	.	.
c1ccc(-c2nc(N3CCCCCC3)c3ccccc3n2)nc1	0.5%	-27.6%	11.2µM*	6.5%	?	?
O=C1Nc2ccc(Br)cc2C1=C1CCCCC1	-28.1%	?	i	2.0%	16.4µM*	-1.6%
COc1ccc(CCNC(=O)c2nc(-c3ccc(Cl)cc3)n3c2CCCCC3)c(OC)c1	8.91µM*	.	?	-24.9%	.	?
COc1ccc(C(=O)c2ccc(N(C)C)cc2)c2ccccc12	?	1.58µM*	i	-16.1%	2.82µM*	50.0%
O=C1c2ccccc2C(=O)c2c(NCCCN(CCO)CCO)cccc21	?	20.6µM*	.	-30.7%	?	-32.4%[11.3 µM]
N#Cc1ccc2[nH]cc(C3c4cc(F)ccc4C=C(c4ccsc4)N3c3ccc(C#CCCO)cc3)c2c1 (stereo not given)	.	?	?	.	14.6µM*	-34.1%
CO/N=C(/C(=O)N[C@@H]1C(=O)N2C(C(=O)[O-])=C(C[n+]3ccn4ncccc43)CS[C@H]12)c1nsc(N)n1	.	.	i	.	.	7.3%
Cc1ccc(C(=O)N/C(=C\c2ccc([N+](=O)[O-])cc2)C(=O)NCCc2ccccc2)cc1	-24.0%	?	i	-34.0%	11.2µM*	-7.2%
Cc1ccc(/C=C/c2onc(C)c2S(=O)(=O)N2CCC(C(=O)Nc3cccc(C#N)c3)CC2)cc1	-24.7%	.	i	4.0%	.	8.9%
O=C(NCCc1nnc2n1CCN(Cc1c(F)cccc1F)CC2)c1ccco1	.	.	i	.	.	.
